Compound activity deposited in PubChem by The Scripps Research Institute Molecular Screening Center.
MITF inh = human MITF inhibition, primary screen; 650,000 tested, 0.91% active; AlphaScreen MITF homodimerization, bead proximity signal; O75030; inhibition, % at 2.6 µM; AID 1259374; in the data active = inhibition above about 50%;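 note: 0% = vehicle wells with protein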
FBW7 act = activators of human E3 ligase FBW7; Q969H0; AlphaScreen FBW7–phospho-cyclin E peptide binding, activator screen; normalized activity (activation), % at 26.1 µM; 650,000 tested, 0.13% active; in the data active = normalized activity above about 1.9%;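 note: purified mutant Fbw7 with reduced substrate affinity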
GPR151 activ = activates the human receptor GPR151; Q8TDV0; PathHunter beta-arrestin GPR151 cells, luminescence; activation, % at 11.2 µM; 650,000 tested, 1% active; in the data active = activation above about 4.9%;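 note: 0% = median of compound wells and 100% = cells with positive control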
TEAD-YAP block = TEAD-YAP interaction inhibition. HEK-TIYL cells, TEAD-Gal4/YAP UAS-luciferase luminescence. 640,000 tested, 1.4% active. AID 1259422. inhibition, % at 9.12 µM; in the data active = inhibition above about 32%;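 note: 0% = median of test compound wells and 100% = reference inhibitor wells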
MITF confirm = human MITF inhibition, confirmation. shares compounds with MITF inh. AlphaScreen MITF homodimerization, biotin/His-MITF beads. inhibition, % at 2.6 µM. 4,700 tested, 16% active. AID 1259372;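 active = inhibition above a cutoff derived from the DMSO control wells, cut at about 28% in these data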;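 note: 0% = MITF dimer wells with DMSO only; inhibitors lower the bead chemiluminescence by keeping MITF from dimerizing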
AS interf DR = counter-screen: compounds optically interfering with AlphaScreen; AlphaScreen optical interference counterscreen, cell-free; shares compounds with MITF inh; AID 1259373; IC50, µM; 480 tested, 6% active; call rule not given here
AlphaScreen intf2 = AlphaScreen optical interference, counter-screen | inhibition, % at 2.6 µM | shares compounds with MITF inh | 4,700 tested, 7.6% active | LysRS AlphaScreen counterscreen, signal interference, triplicate;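 active = inhibition above a cutoff derived from the DMSO control wells, cut at about 30% in these data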
Starred values were filed as active, the others as inactive; nt = not tested or not shown. Only some compounds are listed: those with a hit (about 3.5% of all), similar ones and a draw of the others.

SMILES	MITF inh	FBW7 act	GPR151 activ	TEAD-YAP block	MITF confirm	AlphaScreen intf2	others
CCS(=O)(=O)N1CCN(CC(=O)c2ccco2)CC1	55.8*	-0.4	1.8	4.8	8.4	23.5
Cc1cc(/C=C2/C=CC(=O)O2)oc1C	75.3*	0.4	-1.7	7.0	72.2*	10.1	AS interf DR=>7.29
COC(=O)c1ccc(CC2(C)C(=O)Nc3c(-c4ccco4)cccc32)o1 (stereo not drawn)	10.8	-0.2	2.3	-6.1	nt	nt
O=C1CCC(CCNCCOc2ccc(F)cc2)N1Cc1cccc(-n2cccn2)c1 (stereo not drawn)	-0.1	-0.2	2.5	2.6	nt	nt
CC(=O)Nc1nc(-c2cc(Cl)ccc2Cl)cs1	3.9	0.1	-0.7	6.3	nt	nt
C/C(=N\NC(=O)c1cc(C23CC4CC(CC(C4)C2)C3)[nH]n1)c1ccccc1O	7.7	0.2	-1.0	1.6	nt	nt
CCN(CC)CCNc1nc(-c2cccs2)c(CC(=O)O)s1	78.8*	0.1	0.9	5.0	-9.2	5.0
O=P(O)(O)C(Sc1ccc(Cl)cc1)P(=O)(O)O	96.3*	-0.2	1.8	nt	105.9*	-8.1	AS interf DR=>6.48
O=C(Nc1ccc(Br)cc1)C1CCCN1/C=C/C(=O)C(F)(F)F (stereo not drawn)	8.4	0.0	2.7	-3.8	nt	nt
COCCNCC(=O)Nc1ccc(N2CCCCC2)cc1	60.9*	0.0	0.3	3.4	-13.6	-5.2
CCOc1cc(C)c(S(=O)(=O)N2CC(C)OC(C)C2)cc1C (stereo not drawn)	12.6	0.0	0.5	-3.1	nt	nt
CC(=O)NCC1CCC2(CCN(Cc3ccc4ccccc4c3)CC2)O1 (stereo not drawn)	-5.4	-0.3	-0.3	-7.2	nt	nt
O=C(CSc1nnc(-c2ccco2)n1-c1ccccc1)Nc1nccs1	-20.4	0.1	-1.0	1.4	nt	nt
CC(C)(C)c1ccc(S(=O)(=O)N2CCc3nc4ccccc4c(C(=O)O)c3C2)cc1	50.6*	-0.1	-0.4	-4.9	-7.1	-1.7
C1=CC2CC1CC2CN1CCN(C2CCCCCC2)CC1 (stereo not drawn)	55.2*	-0.1	-0.4	14.3	-3.2	-5.7
N#C/C(=C\c1ccc(-c2ccc([N+](=O)[O-])cc2)o1)C(=O)Nc1ccc(S(N)(=O)=O)cc1	12.1	-0.1	0.8	2.2	nt	nt
CNC(=O)c1ccc2c(c1)N=C(C)c1cc(Cl)ccc1S2	-4.2	-0.1	-0.3	1.8	nt	nt
O=C(c1cccc2ccccc12)N1CCN(Cc2cccnc2)CC1	60.5*	-0.3	-0.4	-1.7	10.0	18.5
CN(C)CCCN(CCCN(C)C)Cc1ccc(Cl)cc1	37.3	-0.1	0.2	-7.8	nt	nt
COc1cccc(CN2CCN(Cc3cccc4ccccc34)CC2)c1OC	82.0*	0.0	-0.5	-2.0	17.6	21.5
COc1ccccc1C1(C)C(=O)Nc2cc(C(F)(F)F)ccc21 (stereo not drawn)	6.2	0.0	1.0	-2.8	nt	nt
O=C(c1sc2cc(Cl)ccc2c1Cl)N1CCCCCC1	-3.5	0.0	-0.8	-35.2	nt	nt
Cc1ncc(CO)c(/C=N/N=C/c2cccc(Cl)c2Cl)c1O	53.4*	0.5	-0.7	8.3	-4.1	-3.5
O=[N+]([O-])c1ccccc1OCCCn1cnc2ccccc21	60.1*	-0.1	1.2	-71.7	10.9	13.5
O=C(O)c1ccccc1-c1ccccc1C(=O)Nc1ccccc1	21.8	0.1	1.9	5.2	nt	nt
SMILES	MITF inh	FBW7 act	GPR151 activ	TEAD-YAP block	MITF confirm	AlphaScreen intf2	others
COc1ccc([N+](=O)[O-])cc1NC(=O)c1ccc(C(C)(C)C)cc1	16.5	0.3	0.4	8.6	nt	nt
O=C(CSc1cccc[n+]1[O-])Nc1ccccc1	-8.8	-0.2	1.3	-9.6	nt	nt
CN(C)CCCN(CCCN(C)C)Cc1ccc(F)cc1	63.7*	0.3	1.1	3.5	-9.7	9.8
O=C1S/C(=C\c2ccco2)C(=O)N1c1ccccc1Cl	78.2*	0.3	2.1	8.1	78.9*	-7.0	AS interf DR=>6.48
COc1ccc(CCNC(=O)CN2CCC(c3nnc(C(C)C)o3)CC2)cc1OC	1.1	0.4	-0.6	8.5	nt	nt
COc1ccc(-n2nc3c(c2NC(=O)c2ccc4c(c2)OCO4)CSC3)cc1	89.2*	0.0	-0.6	18.3	-8.0	-6.3
O=C(Nc1cccc(Cl)c1)c1c(C(F)(F)F)nc2ccccn12	12.9	0.0	0.3	-3.8	nt	nt
c1ccc(-c2nc(NC3CC3)c3ncn(-c4ccccc4)c3n2)cc1	-2.4	-0.2	-2.5	4.8	nt	nt
CCCC(=O)N1CCN(c2cccc3c2C(=O)N(Cc2cnn(C)c2C)C3=O)CC1	97.3*	0.3	-1.6	9.8	-1.6	-5.6
